# Values without a mark were called inactive. Records with an inconclusive call do not appear. Calls of active or inactive are those of the source. Unless noted, calls come from the whole dose curve; as a rule, active = well fitted curve in either direction with a large enough effect (not every such curve was filed as active); inconclusive = small, poorly fitted or top-dose-only effect, or another doubt; inactive = flat fitted curve, though single readings scatter.
# Columns and labels:
# [1] = molecular target: Lysosomal acid glucosylceramidase (Homo sapiens) (UniProt P04062); test: Glucocerebrosidase-p2 (AID 348; in the data active = potency below about 10 µM; note: potency is the fitted concentration of half-maximal effect); details: purified GBA, blue fluorogenic substrate, 40 min
# Sequence of Lysosomal acid glucosylceramidase (Homo sapiens) (P04062 whole entry, looked up): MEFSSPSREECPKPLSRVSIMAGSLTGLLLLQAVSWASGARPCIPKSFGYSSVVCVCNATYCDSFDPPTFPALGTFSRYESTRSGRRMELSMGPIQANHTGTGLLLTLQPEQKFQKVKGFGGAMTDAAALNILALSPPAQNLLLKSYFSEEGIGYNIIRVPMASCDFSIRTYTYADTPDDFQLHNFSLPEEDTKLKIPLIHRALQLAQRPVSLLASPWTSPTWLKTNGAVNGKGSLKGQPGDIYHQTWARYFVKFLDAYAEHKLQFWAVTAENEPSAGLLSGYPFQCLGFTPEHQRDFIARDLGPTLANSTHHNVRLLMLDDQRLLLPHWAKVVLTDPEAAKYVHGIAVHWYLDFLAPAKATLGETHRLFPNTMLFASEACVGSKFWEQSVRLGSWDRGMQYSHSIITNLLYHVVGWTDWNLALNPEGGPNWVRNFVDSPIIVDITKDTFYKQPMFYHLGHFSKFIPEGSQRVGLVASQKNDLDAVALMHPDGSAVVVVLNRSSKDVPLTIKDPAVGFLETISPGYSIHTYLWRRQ
# Summary of the method: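 Compounds titrated from 0.6 nM upwards against 0.2 nM enzyme in pH 5.9 citric acid/KH2PO4, taurocholate, tween-20; blue fluorogenic substrate 80 uM, 40 min room temperature, stopped and read Ex 365/Em 440 for AC50.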
# [2] = AP1 Signaling Pathway (AID 357); details: ME-180 AP-1-bla reporter, EGF-induced, beta-lactamase ratio, 5 h; at 7.69 µM (top of the series) unless noted;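 note: ME-180 reporter cells stimulated with EGF at its EC50 level; % is set by controls: 0 for no effect and ±100 for the full control effect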
# Summary of the method: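 Modulation of EGF-driven AP-1 transcription was assessed with a beta-lactamase reporter in ME-180 cells. Compound and EC50 EGF were co-incubated 5 hours at 37 °C before 2.5-hour CCF4 loading at room temperature and dual-emission reading.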
# [3] = molecular target: Cytochrome P450 1A2 (Homo sapiens) (UniProt P05177); test: p450-cyp1a2 (AID 410; calls by dose curve; note: potency is the fitted concentration of half-maximal effect;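 for activity change, negative = inhibition: -100% = full effect of reference inhibitor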); details: recombinant CYP1A2, luciferin-ME demethylation, luminescence; series mostly up to 57 µM
# Sequence of Cytochrome P450 1A2 (Homo sapiens) (P05177 whole entry, looked up): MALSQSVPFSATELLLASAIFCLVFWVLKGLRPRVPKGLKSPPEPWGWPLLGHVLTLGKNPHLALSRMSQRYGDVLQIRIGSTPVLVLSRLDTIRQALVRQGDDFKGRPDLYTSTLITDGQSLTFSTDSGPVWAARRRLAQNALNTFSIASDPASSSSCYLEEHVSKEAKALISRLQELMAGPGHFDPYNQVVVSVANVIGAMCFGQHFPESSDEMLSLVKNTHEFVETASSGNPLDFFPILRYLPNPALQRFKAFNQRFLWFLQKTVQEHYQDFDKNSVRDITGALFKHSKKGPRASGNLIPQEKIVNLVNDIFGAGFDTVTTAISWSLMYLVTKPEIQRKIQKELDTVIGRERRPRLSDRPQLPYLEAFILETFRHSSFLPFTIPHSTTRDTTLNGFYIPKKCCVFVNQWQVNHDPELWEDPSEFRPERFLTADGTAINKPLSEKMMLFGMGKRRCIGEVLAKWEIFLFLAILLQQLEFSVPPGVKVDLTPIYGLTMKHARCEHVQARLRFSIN
# Summary of the method: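 Luminescent readout of luciferin formed from Luciferin-ME by human CYP1A2; data normalized against complete inhibition by 57 uM furafylline. Enzyme 20nM, substrate 100uM at Km, 100mM KPO4 buffer, 60 min reaction at room temperature.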
# [4] = NFAT Signaling Pathway (AID 444); details: Jurkat NFAT-bla M1, carbachol, beta-lactamase ratio, 5 h; at 7.69 µM (top of the series) unless noted;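 note: carbachol stimulus at about its EC50 of 1 µM final; % is set by controls: 0 for no effect and ±100 for the full control effect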
# Summary of the method: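 Read-out: CCF4 FRET ratio (460 nm/530 nm) after 1 h RT dye loading, used for %activity and AC50 from titration series. Cells: Jurkat NFAT-β-lactamase/M1 line, treated with compound plus 1 uM carbachol for 5 h, 37 °C.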
# [5] = molecular target: Glucocorticoid receptor (Homo sapiens) (UniProt P04150); test: GR-GFP Redistribution (AID 450;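 active = compounds whose dose series gives a full or clear partial fitted curve of increased nuclear translocation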; note: potency is the fitted concentration of half-maximal effect); details: U2OS GR-GFP nuclear translocation, laser cytometry, 2 h
# Sequence of Glucocorticoid receptor (Homo sapiens) (P04150 whole entry, looked up, the tested form may be a part): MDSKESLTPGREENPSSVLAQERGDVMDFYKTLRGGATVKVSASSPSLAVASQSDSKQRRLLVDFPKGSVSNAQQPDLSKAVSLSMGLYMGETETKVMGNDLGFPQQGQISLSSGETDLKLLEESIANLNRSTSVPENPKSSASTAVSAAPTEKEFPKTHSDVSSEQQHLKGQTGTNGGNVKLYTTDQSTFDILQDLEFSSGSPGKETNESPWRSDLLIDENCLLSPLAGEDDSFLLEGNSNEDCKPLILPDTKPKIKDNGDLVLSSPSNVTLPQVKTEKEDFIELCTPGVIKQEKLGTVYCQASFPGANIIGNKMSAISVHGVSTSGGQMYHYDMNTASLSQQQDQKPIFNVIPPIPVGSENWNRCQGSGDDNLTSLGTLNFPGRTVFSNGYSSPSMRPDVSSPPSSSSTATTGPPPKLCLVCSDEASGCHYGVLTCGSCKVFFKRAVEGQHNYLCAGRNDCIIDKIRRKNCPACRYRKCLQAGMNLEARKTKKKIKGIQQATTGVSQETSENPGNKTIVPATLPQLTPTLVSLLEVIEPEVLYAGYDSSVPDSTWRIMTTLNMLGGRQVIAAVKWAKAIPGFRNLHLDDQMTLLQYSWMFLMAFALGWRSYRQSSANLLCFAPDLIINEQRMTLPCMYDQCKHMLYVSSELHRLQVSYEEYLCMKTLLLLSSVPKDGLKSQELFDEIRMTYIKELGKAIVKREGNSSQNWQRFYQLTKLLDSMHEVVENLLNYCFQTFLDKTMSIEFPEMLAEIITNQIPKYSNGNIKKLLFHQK
# [6] = molecular target: Glucocorticoid receptor (Homo sapiens) (UniProt P04150); test: GR-EFC Redistribution (AID 451; calls by dose curve; note: potency is the fitted concentration of half-maximal effect); details: CHO-K1 GR-EFC translocation, beta-gal luminescence, 2 h
# Summary of the method: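 Translocation of GR-ED fusion to nuclear EA restores b-gal, read by luminescence after 1 h room-temperature detection. Engineered CHO-K1 biosensor cells, 1,000/well, exposed 2 h at 37 C to titrations up to 46 uM final.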
# [7] = molecular target: 3',5'-cyclic-AMP phosphodiesterase 4B (Homo sapiens) (UniProt Q07343); test: qHTS Assay for Inhibitors of PDE-IV (AID 607; active = well fitted activation curve with a large enough effect in the main read-out, with a control signal flat, not every such curve was filed as active; note: % of control where 0% means no effect); details: HEK293 ACTOne CNG channel cells, membrane potential fluorescence; series mostly up to 22.9 µM
# Sequence of 3',5'-cyclic-AMP phosphodiesterase 4B (Homo sapiens) (Q07343 whole entry, looked up): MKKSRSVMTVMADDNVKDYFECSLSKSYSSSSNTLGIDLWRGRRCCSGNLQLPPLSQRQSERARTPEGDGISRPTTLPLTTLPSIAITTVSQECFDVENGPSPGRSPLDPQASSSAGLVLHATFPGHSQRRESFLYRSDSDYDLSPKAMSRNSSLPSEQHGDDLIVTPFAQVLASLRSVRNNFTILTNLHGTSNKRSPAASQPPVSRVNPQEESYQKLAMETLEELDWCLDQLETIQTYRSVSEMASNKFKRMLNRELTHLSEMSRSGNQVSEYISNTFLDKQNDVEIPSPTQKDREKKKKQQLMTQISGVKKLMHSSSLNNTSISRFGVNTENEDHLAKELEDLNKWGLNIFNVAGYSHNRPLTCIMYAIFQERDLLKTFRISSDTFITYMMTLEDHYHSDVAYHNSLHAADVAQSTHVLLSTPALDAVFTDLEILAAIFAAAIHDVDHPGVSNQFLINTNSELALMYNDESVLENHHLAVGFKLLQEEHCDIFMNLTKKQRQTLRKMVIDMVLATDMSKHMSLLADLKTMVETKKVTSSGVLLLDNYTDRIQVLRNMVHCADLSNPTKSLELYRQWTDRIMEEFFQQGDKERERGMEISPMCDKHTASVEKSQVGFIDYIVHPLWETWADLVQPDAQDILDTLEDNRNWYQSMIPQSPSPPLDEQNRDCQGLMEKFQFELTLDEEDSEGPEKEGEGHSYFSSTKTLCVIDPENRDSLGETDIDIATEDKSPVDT
# Summary of the method: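 The readout is membrane depolarisation from a cAMP-sensing CNG channel, detected with a potential dye at ex 535/em 590. Cells were HEK293-derived (endogenous PDE-IV) at 1000 cells/well, titrated up to 22.9 uM final.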
# [8] = molecular target: Cytochrome P450 3A4 (Homo sapiens) (UniProt P08684); test: qHTS Assay for Inhibitors and Substrates of Cytochrome P450 3A4 (AID 884; active = well fitted curve in the direction sought with a large enough effect; an effect the other way counts as inactive or inconclusive; note: nearly all actives have a fitted effect of over 50% in size; note: potency is the fitted concentration of half-maximal effect); details: recombinant CYP3A4, Luciferin-PPXE luminescence; series mostly up to 57.1 µM
# Sequence of Cytochrome P450 3A4 (Homo sapiens) (P08684 whole entry, looked up): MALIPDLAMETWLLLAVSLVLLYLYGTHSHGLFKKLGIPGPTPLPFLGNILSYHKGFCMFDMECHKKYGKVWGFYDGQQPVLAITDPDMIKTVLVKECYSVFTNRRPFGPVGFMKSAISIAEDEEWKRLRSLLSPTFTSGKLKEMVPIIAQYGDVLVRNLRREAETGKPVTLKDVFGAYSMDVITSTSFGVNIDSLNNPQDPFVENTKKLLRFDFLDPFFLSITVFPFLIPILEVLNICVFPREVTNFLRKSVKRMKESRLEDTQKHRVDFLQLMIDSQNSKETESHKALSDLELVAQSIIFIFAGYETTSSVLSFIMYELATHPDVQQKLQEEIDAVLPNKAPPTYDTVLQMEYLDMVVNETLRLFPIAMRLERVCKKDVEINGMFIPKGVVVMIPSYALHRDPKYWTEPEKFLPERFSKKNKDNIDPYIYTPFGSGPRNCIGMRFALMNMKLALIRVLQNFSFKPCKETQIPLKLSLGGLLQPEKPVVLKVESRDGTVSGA
# Summary of the method: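 20 nM human CYP3A4 with 25 uM Luciferin-PPXE (at KM) in 200 mM KPO4, preincubated 10 min with compound; NADPH regeneration started a 60 min RT reaction. Luciferin detected by luminescence, normalized to 57 uM ketoconazole as full inhibition.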
# [9] = molecular target: Cytochrome P450 3A4 (Homo sapiens) (UniProt P08684); test: qHTS Assay for Activators of Cytochrome P450 3A4 (AID 885; active = well fitted curve in the direction sought with a large enough effect; an effect the other way counts as inactive or inconclusive; note: nearly all actives have a fitted effect of over 65% in size; note: potency is the fitted concentration of half-maximal effect); details: recombinant CYP3A4, Luciferin-PPXE luminescence, 60 min; series mostly up to 57.1 µM
# Summary of the method: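 Steps: enzyme/substrate mix dispensed; compound added, 10 min RT; NADPH regeneration solution added, 60 min RT; luciferin detection buffer stops reaction; 20 min later luminescence measured.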
# [10] = qHTS Assay for Identification of Small Molecule Agonists for Hypoxia Response Element Signaling Pathway (AID 914; active = well fitted activation curve with a large enough effect in the signal ratio, with a control signal flat, not every such curve was filed as active; the % refers to the signal ratio; note: potency is the fitted concentration of half-maximal effect; for activation: % of control where 0% means no effect); details: ME-180 HRE-bla reporter, beta-lactamase ratio, CoCl2, 17 h; activation: stronger effect = higher value
# Summary of the method: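 HRE-bla ME-180 assay for agonist-like enhancement of an EC50 CoCl2 stimulus: 17 h at 37 degrees Celsius, CCF4 for 2.5 h, ratiometric 460/530 nm signal converted to %Activity and fitted to AC50.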
# [11] = Primary qHTS for small molecule stabilizers of the endoplasmic reticulum resident proteome: Secreted ER Calcium Modulated Protein (SERCaMP) assay (AID 1508630; active = well fitted curve in the direction sought with a large enough effect; an effect the other way counts as inactive or inconclusive; note: % is set by controls: 0 for no effect and ±100 for the full control effect); details: SH-SY5Y GLuc-SERCaMP (Gaussia luciferase released on ER calcium loss) secretion, thapsigargin, luminescence; series mostly up to 38.4 µM
# Summary of the method: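 GLuc-SERCaMP-expressing SH-SY5Y cells, pretreated 16 h with compound, are challenged with thapsigargin to empty ER calcium stores; after 4 h, coelenterazine is added directly to the medium and luminescence is imaged.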
# [12] = Stat Signaling Pathway (AID 446); details: ME-180 SIE beta-lactamase reporter, IL-6 stimulated, 5 h; at 7.69 µM (top of the series) unless noted;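 note: ME-180 cervical cancer cells given 40 pM IL-6 alongside compound; SIE-controlled beta-lactamase reporter measured as 460/530 nm FRET emission ratio; % is set by controls: 0 for no effect and ±100 for the full control effect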
# Summary of the method: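 Screening format detects activators and inhibitors alike: ME-180 SIE-bla cells stimulated at 40 pM IL-6 for 5 hrs with compound, then dual-emission beta-lactamase read at 405 nm excitation.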
# [13] = molecular target: Mitogen-activated protein kinase 10 (Mus musculus) (UniProt Q61831); test: JNK3 AlphaScreen Assay (AID 530); details: JNK3 lysate, c-Jun phosphorylation; series mostly up to 57.1 µM
# Summary of the method: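 Compound titrations were preincubated 15 minutes at room temperature with substrate, antibody and pre-activated JNK3-containing HepG2 lysate. Reactions were started with 10 uM ATP and stopped with EDTA-containing bead buffer for AlphaScreen detection.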
# [14] = molecular target: Cytochrome P450 2C19 (Homo sapiens) (UniProt P33261); test: qHTS Assay for Inhibitors and Substrates of Cytochrome P450 2C19 (AID 899; active = well fitted curve in the direction sought with a large enough effect; an effect the other way counts as inactive or inconclusive; note: potency is the fitted concentration of half-maximal effect; nearly all actives have a fitted effect of over 60% in size); details: recombinant CYP2C19, luciferin-H EGE luminescence; series mostly up to 57.1 µM
# Sequence of Cytochrome P450 2C19 (Homo sapiens) (P33261 whole entry, looked up): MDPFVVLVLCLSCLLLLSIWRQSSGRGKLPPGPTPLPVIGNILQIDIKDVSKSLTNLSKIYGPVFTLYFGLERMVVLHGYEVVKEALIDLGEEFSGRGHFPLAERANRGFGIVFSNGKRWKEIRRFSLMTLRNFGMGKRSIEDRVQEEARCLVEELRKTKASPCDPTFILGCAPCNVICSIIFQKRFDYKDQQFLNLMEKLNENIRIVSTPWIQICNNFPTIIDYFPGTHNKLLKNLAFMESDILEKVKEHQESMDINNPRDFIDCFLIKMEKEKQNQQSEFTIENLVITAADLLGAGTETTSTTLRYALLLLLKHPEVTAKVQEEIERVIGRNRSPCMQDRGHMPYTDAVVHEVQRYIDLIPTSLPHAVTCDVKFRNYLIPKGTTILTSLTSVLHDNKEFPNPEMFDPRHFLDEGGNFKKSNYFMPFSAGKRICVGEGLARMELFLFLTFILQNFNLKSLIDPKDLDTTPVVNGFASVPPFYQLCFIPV
# Summary of the method: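 5nM enzyme + 10uM Luciferin-H EGE (=KM), 50mM KPO4; cpd pin-transferred, 10 min 37C; NADPH regen, 60 min 37C; stopped w/ luciferin detection reagent, 20 min; luminescence. Normalized to 57uM ketoconazole (AC100).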
# [15] = Confirmation and Secondary Assay for Modulators of Hemoglobin Beta Chain Splicing at IVS2 705 locus (AID 930; active = well fitted curve in the direction sought with a large enough effect; an effect the other way counts as inactive or inconclusive;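 note: HeLa cells stably expressing the EGFP-705 splicing reporter; GFP fluorescence per well restored by corrected splicing of the IVS2-705 intron in EGFP; % of control where 0% means no effect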); details: HeLa EGFP-705 splicing reporter, GFP fluorescence, 48 h; series mostly up to 38.3 µM
# Summary of the method: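 HeLa IVS2-705 EGFP reporter cells, 500/well, compound 2 d at 37C; correct splicing yields fluorescent EGFP. Control: 500 nM antisense PNA. Read-out: total peak GFP intensity.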
# [16] = molecular target: Ubiquitin carboxyl-terminal hydrolase 1 (Homo sapiens) (UniProt O94782); test: Inhibitors of USP1/UAF1: Pilot qHTS (AID 504865; active = well fitted curve in the direction sought with a large enough effect; an effect the other way counts as inactive or inconclusive;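 note: rhodamine fluorescence freed from ubiquitin-rhodamine substrate followed over time; top concentration of the series differs between compounds; % is set by controls: 0 for no effect and ±100 for the full control effect; nearly all actives have a fitted effect of over 35% in size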); details: purified USP1/UAF1, Ub-rhodamine cleavage fluorescence; series mostly up to 54.9 µM
# Sequence of Ubiquitin carboxyl-terminal hydrolase 1 (Homo sapiens) (O94782 whole entry, looked up): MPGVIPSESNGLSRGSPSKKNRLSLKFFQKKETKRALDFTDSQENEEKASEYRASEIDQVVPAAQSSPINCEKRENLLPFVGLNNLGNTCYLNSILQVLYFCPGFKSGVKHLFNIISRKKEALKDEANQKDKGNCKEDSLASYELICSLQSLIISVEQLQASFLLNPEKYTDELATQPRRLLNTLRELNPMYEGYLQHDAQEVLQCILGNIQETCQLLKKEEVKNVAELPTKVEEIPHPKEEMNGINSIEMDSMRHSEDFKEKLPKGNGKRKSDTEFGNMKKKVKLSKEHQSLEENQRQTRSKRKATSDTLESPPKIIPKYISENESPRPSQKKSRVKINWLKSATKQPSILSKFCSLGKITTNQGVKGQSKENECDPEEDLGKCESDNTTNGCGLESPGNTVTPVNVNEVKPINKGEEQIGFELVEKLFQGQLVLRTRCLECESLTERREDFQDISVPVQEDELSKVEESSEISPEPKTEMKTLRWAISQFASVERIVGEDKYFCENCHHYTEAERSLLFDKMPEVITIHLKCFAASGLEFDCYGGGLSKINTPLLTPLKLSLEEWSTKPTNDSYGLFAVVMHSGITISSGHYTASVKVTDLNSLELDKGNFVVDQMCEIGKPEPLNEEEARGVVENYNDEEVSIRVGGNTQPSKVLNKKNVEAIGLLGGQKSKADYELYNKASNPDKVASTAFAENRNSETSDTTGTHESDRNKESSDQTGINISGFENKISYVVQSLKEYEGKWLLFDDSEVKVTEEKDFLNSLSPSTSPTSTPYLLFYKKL
# Summary of the method: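 USP1/UAF1 complex (1nM) preincubated with compound 15 min at room temperature, then Ub-Rho substrate (150nM final) added. Fluorescence read kinetically at 480/540 nm, 6 reads every 60 seconds. Buffer: 50mM HEPES pH 7.8, 0.5mM EDTA, 0.1 mg/ml BSA, 1mM TCEP, 0.01% Tween-20.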
# [17] = molecular target: Cytochrome P450 2D6 (Homo sapiens) (UniProt P10635); test: qHTS Assay for Inhibitors and Substrates of Cytochrome P450 2D6 (AID 891; active = well fitted curve in the direction sought with a large enough effect; an effect the other way counts as inactive or inconclusive; note: potency is the fitted concentration of half-maximal effect; nearly all actives have a fitted effect of over 60% in size); details: recombinant CYP2D6, luciferin-ME EGE luminescence; series mostly up to 57.1 µM
# Sequence of Cytochrome P450 2D6 (Homo sapiens) (P10635 whole entry, looked up): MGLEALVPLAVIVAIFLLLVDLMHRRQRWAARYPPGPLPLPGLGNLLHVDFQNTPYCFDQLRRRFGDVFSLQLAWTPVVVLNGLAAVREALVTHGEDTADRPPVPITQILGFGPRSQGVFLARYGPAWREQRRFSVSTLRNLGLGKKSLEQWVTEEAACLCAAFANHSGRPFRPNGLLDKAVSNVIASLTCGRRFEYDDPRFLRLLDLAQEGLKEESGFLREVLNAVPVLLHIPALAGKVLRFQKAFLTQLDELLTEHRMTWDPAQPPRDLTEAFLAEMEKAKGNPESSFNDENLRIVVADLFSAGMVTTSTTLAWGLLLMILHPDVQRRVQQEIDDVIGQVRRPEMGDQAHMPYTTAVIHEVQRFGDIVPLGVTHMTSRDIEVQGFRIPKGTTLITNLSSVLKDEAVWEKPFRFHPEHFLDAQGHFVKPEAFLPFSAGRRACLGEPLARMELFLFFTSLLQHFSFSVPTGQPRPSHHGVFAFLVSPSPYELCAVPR
# Summary of the method: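 Human CYP2D6 (5 nM) with 30 uM Luciferin-ME EGE (at Km) in 100 mM KPO4, compound preincubated 10 min, then NADPH regeneration system for 60 min at room temperature. Luciferin read by luminescence; normalized to 1.43 uM quinidine.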
# [18] = Confirmation and Secondary Assay for Modulators of Hemoglobin Beta Chain Splicing at IVS2 654 locus (AID 910; active = well fitted curve in the direction sought with a large enough effect; an effect the other way counts as inactive or inconclusive;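 note: HeLa cells stably carrying EGFP split by mutant beta-globin IVS2-654 intron; per-well total GFP intensity by laser scanning cytometry after 2-day treatment; % of control where 0% means no effect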); details: HeLa EGFP-654 splicing reporter, GFP fluorescence, 48 h; series mostly up to 38.3 µM
# Summary of the method: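 Readout: per-well total peak green fluorescence (488 nm ex, 500–520 nm em) from objects 5–250 µm, reflecting correct splicing of an EGFP-654 reporter. Compounds were applied for 2 days at 37 °C to overnight-plated HeLa EGFP-654 cells; controls were DMSO and 500 nM IVS2-654 PNA.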
smiles,measurement,setting,value
COCCn1c(=O)c(-c2cn(C)c3ccccc23)nc2cnc(Oc3ccccc3)nc21,Potency,[1],> 11.4 µM
same,"activity change, negative = inhibition",[2],26.2%
same,Potency,[3],10 µM (active)
same,"activity change, negative = inhibition",[4],19.4%
same,Potency,[5],> 9.22 µM
same,Potency,[6],> 46 µM
same,Potency,[7],inactive
same,Potency,[8],3.16 µM (active)
same,Potency,[9],inactive
same,Potency,[10],3.16 µM (active)
same,outcome,[11],inactive
c1csc(CNc2nc(-c3ccc4c(c3)OCO4)nc3ccccc23)c1,Potency,[1],> 11.4 µM
same,"activity change, negative = inhibition",[2],0.483%
same,Potency,[3],0.794 µM (active)
same,"activity, negative = inhibition",[12],-13.1%
same,Potency,[5],> 46 µM
same,Potency,[6],> 46 µM
same,Potency,[13],inactive
same,Potency,[9],inactive
same,Potency,[14],3.16 µM (active)
same,outcome,[11],inactive
CC(C)NC(=O)N1CC[C@@]2(CCCN(C(=O)c3cccc(F)c3)C2)C1,Potency,[1],> 11.4 µM
same,"activity change, negative = inhibition",[2],-5.48%
same,Potency,[3],inactive
same,"activity change, negative = inhibition",[4],10.1%
same,Potency,[6],> 46 µM
same,Potency,[13],inactive
same,Potency,[7],inactive
same,outcome,[11],inactive
CC(=O)N1CCC2(CC1)CCN(c1ccccn1)CC2,Potency,[1],> 11.4 µM
same,"activity change, negative = inhibition",[2],1.64%
same,Potency,[3],inactive
same,"activity, negative = inhibition",[12],6.98%
same,Potency,[6],> 46 µM
same,Potency,[13],inactive
same,Potency,[7],inactive
same,outcome,[11],inactive
O=C(c1cnccn1)N1CCC2(CC1)CN(Cc1nccs1)C2,Potency,[1],> 11.4 µM
same,"activity change, negative = inhibition",[2],-5.34%
same,Potency,[3],inactive
same,"activity change, negative = inhibition",[4],-5.05%
same,"activity, negative = inhibition",[12],-2.27%
same,Potency,[6],> 46 µM
same,Potency,[7],inactive
same,outcome,[11],inactive
COCC(=O)N1CCC2(CC1)CN(Cc1ccccc1OC)C2,Potency,[1],> 11.4 µM
same,"activity change, negative = inhibition",[2],-2.68%
same,Potency,[3],inactive
same,"activity, negative = inhibition",[12],14.6%
same,Potency,[6],> 46 µM
same,Potency,[13],inactive
same,Potency,[7],inactive
same,outcome,[11],inactive
O=S(=O)(c1ccccc1)N1CCC2(CCN(Cc3ccncc3)CC2)CC1,Potency,[1],> 11.4 µM
same,"activity change, negative = inhibition",[2],-0.758%
same,Potency,[3],inactive
same,"activity, negative = inhibition",[12],7.32%
same,Potency,[6],> 46 µM
same,Potency,[13],inactive
same,Potency,[7],inactive
same,Potency,[8],3.98 µM (active)
same,Potency,[9],inactive
same,outcome,[11],inactive
Cc1cccc(CNc2ncncc2-c2cccc(NS(C)(=O)=O)c2)c1,Potency,[1],> 11.4 µM
same,"activity change, negative = inhibition",[2],-5.04%
same,Potency,[3],12.6 µM (active)
same,"activity, negative = inhibition",[12],0.163%
same,Potency,[6],> 46 µM
same,Potency,[13],inactive
same,Potency,[8],0.158 µM (active)
same,Potency,[9],inactive
same,Potency,[14],6.31 µM (active)
same,activation,[10],3.55%
same,outcome,[15],inactive
same,Potency,[16],inactive
same,outcome,[11],inactive
O=C(c1cccc(F)c1)N1CCC2(CC1)CN(c1ccc(-c3ccccc3)cc1)C2,Potency,[1],> 11.4 µM
same,"activity change, negative = inhibition",[2],9.76%
same,Potency,[3],inactive
same,"activity change, negative = inhibition",[4],-5.75%
same,"activity, negative = inhibition",[12],-20.4%
same,Potency,[13],inactive
same,Potency,[7],inactive
same,Potency,[8],inactive
same,Potency,[9],2.51 µM (active)
same,outcome,[11],inactive
Cn1cccc1C(=O)N1CCC2(CC1)CCN(c1ncccn1)CC2,Potency,[1],> 11.4 µM
same,"activity change, negative = inhibition",[2],0.908%
same,Potency,[3],inactive
same,"activity change, negative = inhibition",[4],5.08%
same,Potency,[6],> 46 µM
same,Potency,[13],inactive
same,Potency,[7],inactive
same,Potency,[8],inactive
same,outcome,[11],inactive
COc1ccc(CNc2ncncc2-c2ccc3c(c2)OCO3)c(OC)c1,Potency,[1],> 11.4 µM
same,"activity change, negative = inhibition",[2],11.1%
same,Potency,[3],0.501 µM (active)
same,"activity, negative = inhibition",[12],-6.57%
same,Potency,[5],> 46 µM
same,Potency,[6],> 46 µM
same,Potency,[13],inactive
same,Potency,[8],0.126 µM (active)
same,Potency,[9],inactive
same,Potency,[17],0.794 µM (active)
same,Potency,[18],inactive
same,Potency,[16],inactive
same,outcome,[11],inactive
O=c1c(-c2ccccc2)nc2cncnc2n1C1CC1,Potency,[1],> 11.4 µM
same,"activity change, negative = inhibition",[2],-14.9%
same,Potency,[3],2 µM (active)
same,"activity, negative = inhibition",[12],8.37%
same,Potency,[5],> 9.22 µM
same,Potency,[13],inactive
same,outcome,[11],inactive
CCNc1ncc2nc(-c3ccc(OC)cc3)c(=O)n(-c3ccc(OC)cc3)c2n1,Potency,[1],> 11.4 µM
same,"activity change, negative = inhibition",[2],-16%
same,Potency,[3],inactive
same,"activity change, negative = inhibition",[4],-5.13%
same,Potency,[5],> 9.22 µM
same,Potency,[6],> 46 µM
same,Potency,[13],inactive
same,Potency,[9],inactive
same,outcome,[11],inactive
O=C(c1csnn1)N1CCC[C@@]2(CCN(c3ccncc3)C2)C1,Potency,[1],> 11.4 µM
same,"activity change, negative = inhibition",[2],13.9%
same,Potency,[3],inactive
same,"activity, negative = inhibition",[12],8.6%
same,Potency,[6],> 46 µM
same,Potency,[13],inactive
same,Potency,[7],inactive
same,outcome,[11],inactive

# Source: PubChem BioAssay (NCATS)
